{"source": "the supplement of paper PMC8728848", "binders": {"B1": {"name": "PP2A1 (Arabidopsis thaliana) (protein)", "chain": "MFRNQDSKYLIPVQKEAPPVTTLPMKASTVKSPHNCEAILRDADPPISLSSVNLSEQLRSGVFLKPKKQIKYWVDERNSNCFMLFAKNLSITWSDDVNYWTWFTEKESPNENVEAVGLKNVCWLDITGKFDTRNLTPGIVYEVVFKVKLEDPAYGWDTPVNLKLVLPNGKEKPQEKKVSLRELPRYKWVDVRVGEFVPEKSAAGEITFSMYEHAAGVWKKGLSLKGVAIRPKQHHHHHH"}}, "test_in_all_cases": "glycan array binding signal (z-score within array); higher = stronger binding", "conditions_in_all_cases": "glycan notation: IUPAC condensed, linker removed", "key": {"[1]": {"target": "Fuc(a1-2)Gal(b1-3)GlcNAc", "procedure,_shortened": "(§1)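 The Consortium for Functional Glycomics database supplied 3228 glycan arrays, of which those lacking an available protein sequence were dropped. The binding signal, a within-array Z-score, was averaged across arrays of the same protein sequence and across linkers. Negative scores can be read as non-binding.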"}, "[2]": {"target": "Fuc(a1-2)Gal(b1-4)GlcNAc(b1-3)Gal(b1-4)GlcNAc", "procedure,_shortened": "as §1"}, "[3]": {"target": "Fuc(a1-2)[Gal(a1-3)]Gal(b1-4)Glc", "procedure,_shortened": "as §1"}, "[4]": {"target": "Fuc(a1-2)[GalNAc(a1-3)]Gal(b1-4)GlcNAc(b1-3)Gal(b1-4)GlcNAc", "procedure,_shortened": "as §1"}, "[5]": {"target": "Fuc(a1-2)[GalNAc(a1-4)]Gal(b1-4)GlcNAc", "procedure,_shortened": "as §1"}, "[6]": {"target": "Gal(a1-2)Gal", "procedure,_shortened": "as §1"}, "[7]": {"target": "Gal(a1-3)Gal(b1-4)[Fuc(a1-3)]GlcNAc(b1-2)Man(a1-3)[Gal(a1-3)Gal(b1-4)[Fuc(a1-3)]GlcNAc(b1-2)Man(a1-6)]Man(b1-4)GlcNAc(b1-4)GlcNAc", "procedure,_shortened": "as §1"}, "[8]": {"target": "Gal(b1-3)[Fuc(a1-4)]GlcNAc(b1-2)Man(a1-3)[Gal(b1-3)[Fuc(a1-4)]GlcNAc(b1-2)Man(a1-6)]Man(b1-4)GlcNAc(b1-4)[Fuc(a1-6)]GlcNAc", "procedure,_shortened": "as §1"}, "[9]": {"target": "Gal(b1-4)GalNAc(a1-3)[Fuc(a1-2)]Gal(b1-4)GlcNAc", "procedure,_shortened": "as §1"}, "[10]": {"target": "Gal(b1-4)Glc6S", "procedure,_shortened": "as §1"}, "[11]": {"target": "Gal(b1-4)GlcNAc(b1-2)Man(a1-3)[Man(a1-6)]Man(b1-4)GlcNAc(b1-4)GlcNAc", "procedure,_shortened": "as §1"}, "[12]": {"target": "Gal(b1-4)GlcNAc(b1-2)Man(a1-6)Man(b1-4)GlcNAc(b1-4)GlcNAc", "procedure,_shortened": "as §1"}, "[13]": {"target": "Gal(b1-4)GlcNAc(b1-3)Gal(b1-4)GlcNAc(b1-3)Gal(b1-4)GlcNAc", "procedure,_shortened": "as §1"}, "[14]": {"target": "Gal(b1-4)GlcNAc(b1-6)Gal(b1-4)GlcNAc(b1-6)GalNAc", "procedure,_shortened": "as §1"}, "[15]": {"target": "Gal3S(b1-4)Glc6S", "procedure,_shortened": "as §1"}, "[16]": {"target": "Gal3S(b1-4)GlcNAc6S", "procedure,_shortened": "as §1"}, "[17]": {"target": "GalNAc(a1-3)GalNAc", "procedure,_shortened": "as §1"}, "[18]": {"target": "GalNAc(b1-3)Gal", "procedure,_shortened": "as §1"}, "[19]": {"target": "GalNAc(b1-3)GalNAc", "procedure,_shortened": "as §1"}, "[20]": {"target": "GlcNAc(b1-3)Gal(b1-4)GlcNAc(b1-3)Gal(b1-4)GlcNAc", "procedure,_shortened": "as §1"}, "[21]": {"target": "GlcNAc(b1-4)GlcNAc(b1-4)GlcNAc", "procedure,_shortened": "as §1"}, "[22]": {"target": "Man(a1-2)Man(a1-2)Man(a1-6)[Man(a1-3)]Man", "procedure,_shortened": "as §1"}, "[23]": {"target": "Man(a1-2)Man(a1-3)[Man(a1-2)Man(a1-6)]Man", "procedure,_shortened": "as §1"}, "[24]": {"target": "Man(a1-2)Man(a1-3)[Man(a1-6)]Man(a1-6)[Man(a1-2)Man(a1-3)]Man(b1-4)GlcNAc(b1-4)GlcNAc", "procedure,_shortened": "as §1"}, "[25]": {"target": "Man(a1-2)Man(a1-6)[Man(a1-3)]Man(a1-6)[Man(a1-2)Man(a1-2)Man(a1-3)]Man(b1-4)GlcNAc(b1-4)GlcNAc", "procedure,_shortened": "as §1"}, "[26]": {"target": "Man(a1-3)[Man(a1-6)]Man(a1-6)[Man(a1-2)Man(a1-3)]Man(b1-4)GlcNAc(b1-4)GlcNAc", "procedure,_shortened": "as §1"}, "[27]": {"target": "Man(a1-3)[Man(a1-6)]Man(a1-6)[Man(a1-3)]Man(b1-4)GlcNAc(b1-4)GlcNAc", "procedure,_shortened": "as §1"}, "[28]": {"target": "Man(a1-3)[Man(a1-6)]Man(b1-4)GlcNAc(b1-4)GlcNAc", "procedure,_shortened": "as §1"}, "[29]": {"target": "Neu5Ac(a2-3)Gal(b1-3)[Fuc(a1-4)]GlcNAc(b1-3)Gal(b1-3)[Fuc(a1-4)]GlcNAc", "procedure,_shortened": "as §1"}, "[30]": {"target": "Neu5Ac(a2-3)Gal(b1-3)[Neu5Ac(a2-6)]GalNAc", "procedure,_shortened": "as §1"}}, "note": "About 410 targets per protein were measured; listed, in parts, are those with the strongest signals and a random draw of the rest.", "data": [{"binder": "B1", "values": [{"measurement": "glycan array binding signal (z-score)", "setting": "[1]", "result": -0.319}, {"measurement": "glycan array binding signal (z-score)", "setting": "[2]", "result": -0.347}, {"measurement": "glycan array binding signal (z-score)", "setting": "[3]", "result": -0.572}, {"measurement": "glycan array binding signal (z-score)", "setting": "[4]", "result": -0.018}, {"measurement": "glycan array binding signal (z-score)", "setting": "[5]", "result": -0.398}, {"measurement": "glycan array binding signal (z-score)", "setting": "[6]", "result": -0.291}, {"measurement": "glycan array binding signal (z-score)", "setting": "[7]", "result": -0.011}, {"measurement": "glycan array binding signal (z-score)", "setting": "[8]", "result": 1.34}, {"measurement": "glycan array binding signal (z-score)", "setting": "[9]", "result": -0.498}, {"measurement": "glycan array binding signal (z-score)", "setting": "[10]", "result": 0.116}, {"measurement": "glycan array binding signal (z-score)", "setting": "[11]", "result": 2.93}, {"measurement": "glycan array binding signal (z-score)", "setting": "[12]", "result": 0.362}, {"measurement": "glycan array binding signal (z-score)", "setting": "[13]", "result": -0.223}, {"measurement": "glycan array binding signal (z-score)", "setting": "[14]", "result": 0.051}, {"measurement": "glycan array binding signal (z-score)", "setting": "[15]", "result": 0.405}, {"measurement": "glycan array binding signal (z-score)", "setting": "[16]", "result": 0.165}, {"measurement": "glycan array binding signal (z-score)", "setting": "[17]", "result": -0.698}, {"measurement": "glycan array binding signal (z-score)", "setting": "[18]", "result": -0.293}, {"measurement": "glycan array binding signal (z-score)", "setting": "[19]", "result": -0.497}, {"measurement": "glycan array binding signal (z-score)", "setting": "[20]", "result": -0.708}, {"measurement": "glycan array binding signal (z-score)", "setting": "[21]", "result": 2.52}, {"measurement": "glycan array binding signal (z-score)", "setting": "[22]", "result": 0.03}, {"measurement": "glycan array binding signal (z-score)", "setting": "[23]", "result": 0.174}, {"measurement": "glycan array binding signal (z-score)", "setting": "[24]", "result": 3.07}, {"measurement": "glycan array binding signal (z-score)", "setting": "[25]", "result": 2.69}, {"measurement": "glycan array binding signal (z-score)", "setting": "[26]", "result": 2.97}, {"measurement": "glycan array binding signal (z-score)", "setting": "[27]", "result": 3.55}, {"measurement": "glycan array binding signal (z-score)", "setting": "[28]", "result": 2.85}, {"measurement": "glycan array binding signal (z-score)", "setting": "[29]", "result": 0.594}, {"measurement": "glycan array binding signal (z-score)", "setting": "[30]", "result": 0.432}]}]}
